From PubChem BioAssay

Assay: binders of probe aFSTL3 on microarray, primary screen, stem cell growth factor project, biochemical, small-molecule microarray, fluorescence 635/667 (AID 1064);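 note: measures binding of the biotinylated anti-FSTL3 antibody to printed compounds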
Details: higher = more signal

Compared with `Cc1ccc(S[C@]2(C(=O)NCc3ccccc3)CC(=O)N(Cc3ccccc3)[C@@H]2c2ccc(CO)cc2)cc1`, `Cc1ccc(S[C@]2(C(=O)NCC(C)C)CC(=O)N(Cc3ccccc3)[C@@H]2c2ccc(CO)cc2I)cc1` is lower in composite z-score: 0.264 for the first, -0.0472 for the second.

Compared with `C=C(C(=O)CC[C@H](OC(C)=O)c1ccc(OCCO)cc1)C(C)C`, `C=C(COC)C(=O)CC[C@H](OC(C)=O)c1cccc(OCCO)c1` is higher in composite z-score: -0.398 for the first, -0.0206 for the second.

Compared with `O=C1N(CCS(=O)(=O)c2ccccc2)c2ccccc2C[C@@]12COC(c1ccc(OCCCO)cc1)=N2`, `[N-]=[N+]=NCc1ccccc1C[C@@]1(C(=O)N2CCOCC2)N=C(c2ccc(OCCCO)cc2)O[C@@H]1c1ccccc1CN=[N+]=[N-]` is higher in composite z-score: -0.178 for the first, 0.998 for the second.

Going from `CCOC(=O)C[C@H]1[C@H](OC(=O)c2ccc(-c3ccccc3)cc2)[C@@H](NC(=O)Cc2ccc(OC)cc2)c2cc(OCCCO)ccc2N1C(=O)c1ccc2ccccc2n1` to `CCOC(=O)C[C@H]1[C@H](OC(=O)c2ccc(-c3ccccc3)cc2)[C@@H](NC(=O)c2ccc3ccccc3c2)c2cc(OCCCO)ccc2N1C(=O)Cc1ccc(OC)cc1`, the composite z-score rises from -0.389 to -0.325.

Going from `C=CCNC(=O)[C@@H]1[C@H]2C(=O)O[C@H](c3ccccc3)[C@H](c3ccccc3)N2[C@H](c2ccc(OCCO)cc2)[C@@]12C(=O)Nc1ccccc12` to `O=C1O[C@@H](c2ccccc2)[C@@H](c2ccccc2)N2[C@@H](c3ccc(OCCO)cc3)[C@]3(C(=O)Nc4ccc(C#CC5=CCCCC5)cc43)[C@@H](C(=O)O)[C@H]12`, the composite z-score falls from 0.511 to 0.44.

Compared with `COCCOC(=O)N1C(=O)[C@@]2(c3cc(C#CCNC(N)=O)ccc31)[C@H](c1ccccc1OCCO)N1[C@H](c3ccccc3)[C@H](c3ccccc3)OC(=O)[C@H]1[C@@H]2C(N)=O`, `COCCOC(=O)N1C(=O)[C@@]2(c3cc(C#CCC(C(=O)OC)C(=O)OC)ccc31)[C@H](C(=O)N1CCCCCCC1)[C@H]1C(=O)O[C@H](c3ccccc3)[C@H](c3ccccc3)N1[C@@H]2c1ccc(OCCO)cc1` is higher in composite z-score: -0.309 for the first, 3.71 for the second.

Going from `COC(=O)[C@@]1(Cc2ccc(F)cc2)[C@H]2c3cc(C(=O)N4CCCC4)n(Cc4cccc5ccccc45)c3C[C@H]2CN1C(=O)c1ccccc1` to `C=CCC(OC(C)=O)[C@@H]1[C@@H](N(Cc2cccc3ccccc23)C(=O)c2cccc3ccccc23)c2cc(OCCCO)ccc2N1C(=O)c1ccc2ccccc2n1` (stereo partly specified), the composite z-score falls from 0.242 to -0.218.

First: CC(C)CNC(=O)[C@@]1(c2ccc([N+](=O)[O-])cc2)CC(=O)N(CC23CC4CC(CC(C4)C2)C3)[C@@H]1c1ccc(CO)cc1
Second: CC(C)N1C(=O)c2ccccc2[C@@H](C(=O)NCCCN(C)C)[C@@H]1c1ccc(CO)cc1
The composite z-score of the first is lower: 0.158 for the first, 0.878 for the second.

Compared with `CC1=C2[C@@H](CCc3ccccc3)OB(O)C[C@@H]2n2c(=O)n(-c3ccccc3)c(=O)n2C1`, `O=C1C=CC(=O)[C@@H]2CC(COc3ccccc3)=C3[C@@H](CCc4ccccc4)OB(O)C[C@@H]3[C@H]12` is higher in composite z-score: -0.388 for the first, 0.232 for the second.

Going from `CCOC(=O)C[C@H]1[C@H](OC(=O)Cc2ccc3c(c2)OCO3)[C@@H](NC(=O)C2CCCCC2)c2cc(OCCCO)ccc2N1C(=O)Cc1ccc(OC)cc1` to `CCOC(=O)C[C@H]1[C@H](OC(=O)c2ccccc2-c2ccccc2)[C@@H](NC(=O)c2ccc3ccccc3c2)c2cc(OCCCO)ccc2N1C(=O)c1ccc2ccccc2n1`, the composite z-score rises from -0.397 to -0.279.

First: O=C(CS)NCCCCCCNC(=O)[C@H]1C[C@H]2C(=O)NCC(=O)N2[C@H]1c1ccc(O)cc1
Second: C[N+](C)(C)CCCCCCNC(=O)[C@H]1C[C@H]2C(=O)N3CCC[C@H]3C(=O)N2[C@H]1c1ccc(O)cc1
The composite z-score of the first is higher: 0.249 for the first, 0.159 for the second.

First: C[C@H]1NC(=O)[C@H](Cc2ccccc2)NC(=O)[C@@]23C(=O)N[C@@H](Cc4ccccc4)C2[C@H](C)[C@@]2(C)O[C@H]2C3/C=C/C/C=C\CNC1=O (stereo partly specified)
Second: C=CCOC(=O)[C@H]1[C@@H]2C(=O)O[C@@H](c3ccccc3)[C@@H](c3ccccc3)N2[C@@H](c2ccc(OCCOC(=O)[C@@H]3C[C@@H]4C(=O)NCC(=O)N4[C@@H]3c3ccc(O)cc3)cc2)[C@]12C(=O)Nc1ccccc12
The composite z-score of the first is lower: -0.231 for the first, -0.214 for the second.

Going from `CS(=O)(=O)CCOC(=O)C1=CC(c2ccc(CO)cc2)=CC(C2CC2)N(Cc2cc3c(cc2Br)OCO3)C=C1C(=O)OCCS(C)(=O)=O` (stereo unspecified) to `CN1C=C(C(=O)OCCS(C)(=O)=O)C(C(=O)OCCS(C)(=O)=O)=CC(CCCO)=CC1C1CC1` (stereo unspecified), the composite z-score rises from -0.232 to -0.135.

Going from `CCOC(=O)C1=C[C@@H](C(C)C)N(S(=O)(=O)c2ccc(C)cc2)[C@H]1c1ccc(C(C)C)cc1` to `COC(=O)c1ccc(C(O)C2C=CC3C(=O)N(C)C(=O)C3N2NC(=O)OC(C)(C)C)o1` (stereo unspecified), the composite z-score rises from -0.462 to -0.0154.

Compared with `COCCOC(=O)N1C(=O)[C@@]2(c3cc(C#CC4=CCCCC4)ccc31)[C@H](C(=O)NC[C@H](O)c1ccccc1)[C@H]1C(=O)O[C@H](c3ccccc3)[C@H](c3ccccc3)N1[C@@H]2c1ccc(O)cc1`, `COCCOC(=O)N1C(=O)[C@@]2(c3ccccc31)[C@H](C(=O)Nc1nc3ccccc3s1)[C@H]1C(=O)O[C@H](c3ccccc3)[C@H](c3ccccc3)N1[C@@H]2c1ccc(OCCO)cc1` is higher in composite z-score: -0.377 for the first, 0.001 for the second.

Compared with `N[C@@H](Cc1ccccc1)Cn1cc(-c2ccccc2)nn1`, `CCCCC=C[C@@H](NC(=O)c1ccco1)c1ccccc1` is lower in composite z-score: 0.407 for the first, -0.0252 for the second.

Going from `COc1ccc([Si](C)(C)[C@H]2[C@H](CCn3cc(CCO)nn3)O[C@@]3(C(=O)N(Cc4ccc(N5CCOC5=O)cc4)c4ccccc43)[C@@H]2C)cc1` to `O=C1OCCC=C[C@H]2OC34C=CCN(Cc5ccccc5)C(=O)[C@H]3N(CCCCCCO)C(=O)[C@@H]4C12` (stereo partly specified), the composite z-score rises from 0.102 to 0.359.

Compared with `CC(=O)Nc1cc(Br)ccc1C(=O)O`, `CN1CCC(CCCO)=CC1c1ccc(CN2CCCC2)cc1` (stereo unspecified) is higher in composite z-score: -0.135 for the first, 1.16 for the second.
